Sampled rows, rich in hits. Any-hit rate of the full collection: about 3.1%.
pPAFAH FP inh – pPAFAH (human) enzyme inhibition. Q13093. recombinant pPAFAH, FP-rhodamine probe fluorescence polarization. inhibition, % at 3.39 µM. 330,000 compounds, 1.5% hits. AID 463082;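 active = inhibition above the mean inhibition across the screen plus 3 SD, cut at about 25% in these data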;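 note: inhibitors block binding of the rhodamine activity-based probe so polarization drops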
E coli Lon inh – E. coli protease La inhibition; P0A9M0; 360,000 compounds, 0.42% hits; purified E. coli Lon protease, fluorescence polarization; inhibition, % at 7.94 µM; in the data active = inhibition above about 13%, passing the limit was not always enough
PAFAH1B2 inh – inhibitors of human PAFAH1B2; P68402; recombinant PAFAH1B2, FP-rhodamine activity probe, fluorescence polarization; inhibition, % at 3.39 µM; 340,000 compounds, 1.2% hits; AID 492953;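 active = inhibition above the mean of all tested compounds plus 3 SD, cut at about 24% in these data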
Target sequence (P68402 whole entry, looked up): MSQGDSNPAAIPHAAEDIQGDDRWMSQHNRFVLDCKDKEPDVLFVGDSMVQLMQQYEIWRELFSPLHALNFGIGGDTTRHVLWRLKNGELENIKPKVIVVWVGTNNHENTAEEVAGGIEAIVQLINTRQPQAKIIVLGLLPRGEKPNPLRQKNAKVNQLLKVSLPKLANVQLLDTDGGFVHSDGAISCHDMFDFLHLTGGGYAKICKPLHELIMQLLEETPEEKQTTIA
PAFAH1B3 inh – inhibitors of human PAFAH1B3; Q15102; recombinant PAFAH1B3, FP-rhodamine probe, fluorescence polarization; inhibition, % at 3.39 µM; 340,000 compounds, 0.28% hits; AID 492972;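 active = inhibition above the screen-wide average of all tested compounds plus 3 SD, cut at about 25% in these data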
Target sequence (Q15102 whole entry, looked up): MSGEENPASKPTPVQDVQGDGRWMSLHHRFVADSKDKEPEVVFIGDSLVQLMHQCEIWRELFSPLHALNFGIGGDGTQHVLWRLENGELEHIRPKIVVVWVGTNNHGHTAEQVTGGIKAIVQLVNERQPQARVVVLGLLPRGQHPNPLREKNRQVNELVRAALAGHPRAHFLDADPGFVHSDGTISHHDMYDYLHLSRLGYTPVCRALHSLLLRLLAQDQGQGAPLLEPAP
PAFAH2 FP inh – inhibitors of human PAFAH2; Q99487; recombinant PAFAH2, FP-rhodamine activity probe, fluorescence polarization; AID 492956; inhibition, % at 3.39 µM; 340,000 compounds, 0.99% hits;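 active = inhibition above the mean over all tested compounds plus 3 SD, cut at about 30% in these data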;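 note: inhibitors block probe labeling of enzyme so polarization drops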
Rin1-Abl PPI inh – blocks binding of human Rin1 to Abl. TR-FRET Rin1/Abl binding, biochemical. AID 588664. inhibition, % at 7.35 µM. P00519+Q13671. 360,000 compounds, 0.4% hits; in the data active = inhibition above about 5%, passing the limit was not always enough
PAFAH1B3 confirm – PAFAH1B3 (human) inhibition, confirmed; shares compounds with PAFAH1B3 inh; recombinant PAFAH1B3, FP-Rh activity-based probe, fluorescence polarization; inhibition, % at 3.39 µM; 390 compounds, 30% hits;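 active = average inhibition over triplicate runs above the hit cutoff set in the earlier primary screen, cut at about 25% in these data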
A number is an active result; . = inactive; / = no result given.

SMILES | pPAFAH FP inh | E coli Lon inh | PAFAH1B2 inh | PAFAH1B3 inh | PAFAH2 FP inh | Rin1-Abl PPI inh | PAFAH1B3 confirm
COc1ccccc1NS(=O)(=O)c1cccc(C(=O)NCC2(N(C)C)CCCCC2)c1 | . | . | . | . | . | . | /
Nc1[nH]c2cc([N+](=O)[O-])ccc2c1-c1ccccn1 | . | . | . | . | . | . | /
CCc1nnc(NC(=O)c2sc3nc4cc(C)ccc4cc3c2N)s1 | . | . | . | 27.3 | . | . | .
NC(=O)COC(=O)C12CC3CC(CC(O)(C3)C1)C2 | . | . | . | . | . | . | /
O=[N+]([O-])c1ccc(O)c(-c2nn[nH]n2)c1 | . | . | . | 27.6 | . | . | 26.4
CC(=O)Nc1ccc(C(=O)N2CCCC(c3cc(C(=O)NCc4ccccc4)no3)C2)cc1 (configuration not stated) | / | . | / | / | / | . | /
O=C(NC1=C(NC2CCS(=O)(=O)C2)C(=O)c2ccccc2C1=O)c1ccccc1 (configuration not stated) | . | . | . | 66.2 | . | . | 36.2
Nc1ccc2nn(-c3ccc(F)cc3)nc2c1 | . | . | . | 27.8 | . | . | .
Oc1ccc(Cl)cc1CNc1cccc2cccnc12 | . | . | . | 28.3 | . | . | .
COC(=O)Cc1c(O)ccn(Cc2ccc(OC)c(OC)c2)c1=O | . | . | . | . | . | . | /
Cc1cc(C(=O)C(=O)NC(C)C)c(C)n1-c1ccc([N+](=O)[O-])cc1 | . | . | . | . | . | . | /
O=C1C(=O)c2c(ccc3ccccc23)-c2ccccc21 | / | . | . | 56.2 | . | . | .
Cc1cc(=O)oc2c(C)c(OCC(=O)N3CCN(c4ccccc4)CC3)ccc12 | . | . | . | . | . | . | /
COc1ccccc1/C=C1\CCC(C2CCCC2)C1=O (configuration not stated) | . | . | . | . | . | . | /
CN(CC(=O)Nc1ccccc1Br)C(=O)CNC(=O)c1cccs1 | . | . | . | . | . | . | /
CC(=O)c1cccc(NC(=O)COC(=O)C2CCCN2C(=O)c2cccs2)c1 (configuration not stated) | . | . | . | . | . | . | /
COc1cc(C(=O)c2nccc3cc(OC)c(OC)cc23)c([N+](=O)[O-])cc1OC | . | . | . | 40.5 | . | . | .
CCOc1ccc(CCNC(=O)C(C)N2C(=O)CC(C)(C)Sc3ccccc32)cc1 (configuration not stated) | . | . | . | . | . | . | /
COc1ccc2[nH]c(C(=O)N/N=C/c3ccc(O)cc3O)cc2c1 | / | . | . | 48.2 | . | . | .
Cc1occc1C(=O)N/N=C/c1cccc2ccccc12 | . | . | . | . | . | . | /
CCNC(=O)C1CCCN(C(=O)C(c2ccccc2)c2ccccc2)CC1 (configuration not stated) | / | . | / | / | / | . | /
CN(C)/C=C1\Oc2ccc3ccccc3c2C1=O | . | . | . | . | . | . | /
CCN(CC)c1ccc(/C=N/NC(=O)c2ccc3nc[nH]c3c2)c(O)c1 | . | . | . | 26.5 | . | . | .
COc1cc2c(cc1OC)CN(C(=O)/C=C/c1cc(OC)c(OC)c(OC)c1)CC2 | . | . | . | 29.8 | . | . | .
CC(=O)N(c1ccccc1C)C1CCCC1 | . | . | . | . | . | . | /
SMILES | pPAFAH FP inh | E coli Lon inh | PAFAH1B2 inh | PAFAH1B3 inh | PAFAH2 FP inh | Rin1-Abl PPI inh | PAFAH1B3 confirm
[O-][n+]1c2c(c3c4non(O)c4ccc31)CCCC2 | . | . | . | 27.7 | . | . | .
Nc1ccc(S(=O)(=O)NC2(C(F)(F)F)NC(=O)N(c3ccccc3F)C2=O)cc1 (configuration not stated) | . | . | . | . | . | . | /
CC1(OC(=O)C2CCCC2)C(=O)C=C2C=C(c3ccsc3)N(Cc3ccccc3)C=C2C1=O (configuration not stated) | . | . | . | . | . | . | /
Cc1ccc(NC(=O)COC(=O)c2ccc3ncsc3c2)c(C)c1 | / | . | / | / | / | . | /
O=C(Cn1ncc(Cl)c(Cl)c1=O)N1CCc2ccccc21 | / | . | . | 27.6 | . | . | .
COc1ccc(C(=O)OCC(=O)c2c(N)n(C)c(=O)n(C)c2=O)c(OC)c1OC | . | . | . | 25.6 | . | . | .
Cc1cccc2c1cnn2C(=O)CCC(=O)NCc1ccc(F)cc1 | . | . | . | . | . | . | /
O=C1C(Cl)=C(Nc2ccc3cn[nH]c3c2)C(=O)c2ccccc21 | . | . | . | 38.2 | . | . | 27.3
NS(=O)(=O)c1ccc(CNC(=O)c2ccc3c(c2)OCO3)cc1 | . | . | . | . | . | . | /
CCc1cc[n+](C2=C([O-])c3ccccc3C(=O)/C2=N\S(=O)(=O)c2cccs2)cc1 | . | . | . | 40.6 | . | . | 30.9
NC(=S)NN=C1c2ccccc2-c2c(F)c(F)c(F)c(F)c21 | / | . | . | 51.2 | . | . | 46.0
COc1cc(NCCCCCCN)c2ncccc2c1OC | / | . | . | 56.7 | . | . | .
O=C1NN(c2ccccc2)C(=O)/C1=C/c1ccc(-c2ccc(Cl)c(C(=O)O)c2)o1 | / | . | . | . | . | . | /
COCCCN1C(=O)C(CC(=O)NC2CCCCC2)CC(C(=O)N2CCCCCC2)=C1C (configuration not stated) | / | . | / | / | / | / | /
COCCCNC(=O)c1ccc(CS(=O)(=O)c2ccc(Br)cc2)o1 | . | . | . | 29.2 | . | . | .
O=C(CCN1C(=O)/C(=C/c2ccco2)SC1=S)Nc1ccc(O)cc1C(=O)O | / | . | . | . | . | . | /
CCOC(=O)[C@]12CCCC=C1N(Cc1ccc3c(c1)OCO3)C(=O)[C@H](CC(=O)NCc1ccc(C)o1)C2 | / | . | / | / | / | / | /
CN(C)c1ccc(NC2=C(Cl)C(=O)c3ccccc3C2=O)cc1 | . | . | . | 39.0 | . | . | .
CC1CCN(c2ccc3c(c2)S(=O)(=O)c2cccc(C(=O)NCc4cccc(F)c4)c2C3=O)CC1 | . | . | . | . | . | . | /
CC(=O)N(C1=C(Cl)C(=O)c2ccccc2C1=O)C1CCCCC1 | . | . | . | 33.0 | . | . | .
CC(C)n1cnc2c(NCc3ccccc3)cc(N[C@H](C)CO)cc21 | . | . | . | 42.6 | . | . | 35.1
N#Cc1cc2c(nc1SCC(=O)N1CCOCC1)CCCCC2 | . | . | . | 26.1 | . | . | .
COCOCCn1cc(CN2CCS(=O)(=O)N(Cc3ccc(-c4ccc(OC)c(OC)c4)cc3)C(CC(C)C)C2=O)nn1 (configuration not stated) | / | . | / | / | / | . | /
C=CCn1c(N)c(C(=O)NCC2CCCO2)c2nc3ccccc3nc21 (configuration not stated) | . | . | . | 26.4 | . | . | .
Cc1c(N=C2C=CC(=O)c3ccccc32)c(=O)n(-c2ccccc2)n1C | / | . | . | 46.9 | . | . | 36.8
CCOc1ccccc1/C=C/c1nc2ccccc2[nH]c1=O | / | . | . | 27.9 | . | . | .
N#CC(C(=O)CCN1C(=O)C2CC=CCC2C1=O)c1nc2ccccc2[nH]1 (configuration not stated) | . | . | . | . | . | . | /
C=CCn1c(O)c(N=Nc2ccccc2O)c2ccccc21 | . | . | . | 26.2 | . | . | .

Assay outcomes from PubChem.
